Measurements published in PubChem BioAssay AID1159580 (chemical genetic matrix, 2015).
Where “and” joins values, the source holds several entries; their conditions need not be identical. Identical values can stand only once. In all, about 5,500 compounds went through this assay and about 2,000 (36%) were called active. About 18% were inconclusive and are not listed. No stated cut-off is given here; in the data, active means normalized growth mostly below about 0.91 (no sharp cut-off); inconclusive means no clear call, values can overlap the other calls; inactive means mostly above about 0.92. Some of the results follow.

Assay: chemical genetic growth profiling, strain panel (AID 1159580);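 further: tested at 20 µM; growth read once vehicle control cultures reached saturation at 30 °C; 1 = growth at the plate median or of vehicle wells; lower values mean less growth of the strain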
Conditions: S. cerevisiae deletion strains, growth OD

Measured: normalized growth

Nc1c(Br)cc(Br)cc1CNC1CCC(O)CC1 (centres undefined)
inactive: locus YAL021C, strain ccr4, active compounds read low 1.01 | locus YAL026C, strain drs2, active compounds read low 0.968 | locus YAL030W, strain snc1, active compounds read low 1.01 | locus YBL061C, strain skt5, active compounds read low 1.02 | locus YBR009C, strain hhf1, active compounds read low 1.03 | locus YBR021W, strain FUR4, active compounds read low 0.996 | locus YBR023C, strain chs3, active compounds read low 1.01 | locus YBR171W, strain sec66, active compounds read low 1.02 | locus YBR229C, strain ROT2, active compounds read low 1.01 | locus YBR231C, strain swc5, active compounds read low 1.01 | locus YBR279W, strain paf1, active compounds read low 1.01 | locus YCL011C, strain gbp2, active compounds read low 1.02 | locus YCL016C, strain dcc1, active compounds read low 1.01 | locus YCL029C, strain bik1, active compounds read low 1 | locus YCL061C, strain MRC1, active compounds read low 1.02 | locus YCL069W, strain vba3, active compounds read low 1.02 | locus YCR088W, strain abp1, active compounds read low 1.02 | locus YDL005C, strain med2, active compounds read low 1.02 | locus YDL035C, strain GPR1, active compounds read low 1.01 | locus YDL040C, strain nat1, active compounds read low 0.992 | locus YDL074C, strain BRE1, active compounds read low 1.01 | locus YDL101C, strain DUN1, active compounds read low 1.02 | locus YDL134C, strain PPH21, active compounds read low 1.01 | locus YDL185W, strain tfp1, active compounds read low 0.996 | locus YDL192W, strain arf1, active compounds read low 0.995 | locus YDR001C, strain nth1, active compounds read low 1.01 | locus YDR069C, strain doa4, active compounds read low 0.985 | locus YDR101C, strain arx1, active compounds read low 0.985 | locus YDR137W, strain rgp1, active compounds read low 0.949 | locus YDR150W, strain NUM1, active compounds read low 1 | locus YDR159W, strain sac3, active compounds read low 0.997 | locus YDR162C, strain NBP2, active compounds read low 1.01 | locus YDR195W, strain ref2 1 | locus YDR297W, strain sur2, active compounds read low 0.982 | locus YDR318W, strain mcm21, active compounds read low 1 | locus YDR334W, strain swr1, active compounds read low 1.02 | locus YDR335W, strain msn5, active compounds read low 0.992 | locus YDR388W, active compounds read low 1.01 | locus YDR392W, strain spt3, active compounds read low 0.966 | locus YDR502C, strain sam2, active compounds read low 0.991 | locus YEL003W, strain gim4, active compounds read low 1.01 | locus YEL037C, strain rad23, active compounds read low 1.02 | locus YEL061C, strain CIN8 (second series), active compounds read low 1.02 | locus YEL061C, strain CIN8, active compounds read low 1.01 | locus YER015W, strain faa2, active compounds read low 1.02 | locus YER016W, strain bim1, active compounds read low 1 | locus YER110C, active compounds read low 1 | locus YER111C, strain swi4, active compounds read low 1.02 | locus YER155C, strain BEM2 (second series), active compounds read low 0.992 | locus YER155C, strain BEM2, active compounds read low 1.01 | locus YER167W, strain BCK2, active compounds read low 1.02 | locus YFR010W, strain ubp6, active compounds read low 1.03 | locus YGL078C, strain dbp3, active compounds read low 0.98 | locus YGL086W, strain mad1, active compounds read low 0.996 | locus YGL167C, strain pmr1, active compounds read low 1 | locus YGL173C, strain kem1, active compounds read low 1.03 | locus YGL227W, strain vid30, active compounds read low 1.01 | locus YGL240W, strain doc1, active compounds read low 0.981 | locus YGL248W, strain PDE1, active compounds read low 0.997 | locus YGL253W, strain hxk2, active compounds read low 1.01 | locus YGR078C, strain PAC10, active compounds read low 0.994 | locus YGR135W, strain pre9, active compounds read low 0.984 | locus YGR252W, strain gcn5, active compounds read low 0.955 | locus YHR013C, strain ard1, active compounds read low 1.02 | locus YHR027C, strain rpn1, active compounds read low 1 | locus YHR030C, strain SLT2, active compounds read low 1 and 1.04 | locus YHR079C, strain IRE1 (second series), active compounds read low 1.01 | locus YHR079C, strain IRE1, active compounds read low 1.03 | locus YHR094C, strain hxt1, active compounds read low 0.998 | locus YHR129C, strain ARP1, active compounds read low 1.01 | locus YHR142W, strain chs7, active compounds read low 1.02 | locus YHR200W, strain rpn10, active compounds read low 0.999 | locus YIL066C, strain RNR3, active compounds read low 1 | locus YIL073C, strain SPO22, active compounds read low 1.04 | locus YIL125W, strain kgd1, active compounds read low 0.999 | locus YIR030C, strain dcg1, active compounds read low 0.997 | locus YJL092W, strain hpr5, active compounds read low 1.02 | locus YJL095W, strain BCK1 (second series), active compounds read low 0.98 | locus YJL095W, strain BCK1, active compounds read low 0.973 and 1.04 | locus YJL115W, strain asf1, active compounds read low 1.02 | locus YJL129C, strain trk1, active compounds read low 1.02 | locus YJL134W, strain LCB3, active compounds read low 1.01 | locus YJL154C, strain vps35, active compounds read low 1.02 | locus YJL164C, strain tpk1, active compounds read low 1.01 | locus YJL166W, strain qcr8, active compounds read low 1.02 | locus YJL168C, strain set2, active compounds read low 1 | locus YJL187C, strain SWE1 (second series), active compounds read low 0.993 | locus YJL187C, strain SWE1, active compounds read low 0.988 | locus YJR043C, strain POL32, active compounds read low 1.02
